# This is part of a sample that, as a whole, favours compounds with a hit. Of some 83,000 tested, about 20% had one in any assay.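 Negative percent growth values reflect cell death: -40 means 40% of the cells present at the start died, and -100 means all died.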 Values without a mark were called inactive. Active and inactive are the calls of the source. How the source made its calls: active means growth percent below 10; inactive means the rest.
# Assays:
# Experiment in all cases: NCI-60 one-dose screen, 48 h (100 = growth as untreated, 0 = no growth, -100 = all killed)
# Details in all cases: 10 µM unless noted
# SR leukemia = test system: SR leukemia
# RPMI-8226 leukemia = test system: RPMI-8226 leukemia
# OVCAR-8 ovarian = test system: OVCAR-8 ovarian
# OVCAR-5 ovarian = test system: OVCAR-5 ovarian
# OVCAR-4 ovarian = test system: OVCAR-4 ovarian
# SK-OV-3 ovarian = test system: SK-OV-3 ovarian
# IGROV1 ovarian = test system: IGROV1 ovarian
# OVCAR-3 ovarian = test system: OVCAR-3 ovarian
# HS 578T breast = test system: HS 578T breast
# NCI/ADR-RES ovarian = test system: NCI/ADR-RES ovarian
# T-47D breast = test system: T-47D breast
# BT-549 breast = test system: BT-549 breast
# MDA-MB-435 melanoma = test system: MDA-MB-435 melanoma
# SW-620 colon = test system: SW-620 colon
# MCF7 breast = test system: MCF7 breast
# HCT-116 colon = test system: HCT-116 colon
# HCC-2998 colon = test system: HCC-2998 colon
# KM12 colon = test system: KM12 colon
Structure (SMILES),growth (SR leukemia),growth (RPMI-8226 leukemia),growth (OVCAR-8 ovarian),growth (OVCAR-5 ovarian),growth (OVCAR-4 ovarian),growth (SK-OV-3 ovarian),growth (IGROV1 ovarian),growth (OVCAR-3 ovarian),growth (HS 578T breast),growth (NCI/ADR-RES ovarian),growth (T-47D breast),growth (BT-549 breast),growth (MDA-MB-435 melanoma),growth (SW-620 colon),growth (MCF7 breast),growth (HCT-116 colon),growth (HCC-2998 colon),growth (KM12 colon)
CC(C)CNc1nc(N=[N+]=[N-])nc(NCC(C)C)n1,-7.86% [100 µM] (active),33.1% [100 µM],57.3% [100 µM],75% [100 µM],52.7% [100 µM],83.7% [100 µM],70.9% [100 µM],60.1% [100 µM],61.1% [100 µM],54.1% [100 µM],48.6% [100 µM],56.9% [100 µM],55.6% [100 µM],81.9% [100 µM],52.4% [100 µM],42.9% [100 µM],79.4% [100 µM],
COc1ccc(Cl)cc1Nc1nc(C(F)(F)F)ccc1C(=O)N/N=C/c1c(Cl)cccc1Cl,22%,40.1%,55.2%,75.3%,39%,49.7%,29.6%,-2.74% (active),54.3%,49.9%,42.2%,48.6%,62.7%,36.9%,185%,51.4%,63.5%,
CCCCCCC(CC#N)(CCC)CCCC (configuration not stated),103%,103%,105%,97.8%,114%,113%,101%,119%,95.3%,109%,112%,120%,103%,107%,96.1%,104%,110%,111%
N#Cc1ccccc1C#Cc1ccccc1C#Cc1ccc(OCCCCCCOc2ccc(C#Cc3ccccc3C#Cc3ccccc3C#N)cc2)cc1,113%,108%,98.7%,96%,107%,111%,-19% (active),126%,110%,104%,93.4%,112%,107%,96.6%,78.6%,91.8%,107%,105%
C[C@@H]1CN(c2nc3c(cc2F)c(=O)c(C(=O)O)cn3C(C)(C)C)C[C@H](C)N1,115%,114%,94.8%,109%,104%,105%,121%,104%,67.2%,80.6%,95.5%,107%,107%,100%,113%,92.2%,98.1%,98.5%
CCSc1nc(Nc2ccc(S(=O)(=O)Nc3ccon3)cc2)c(C#N)c(-c2cccc(Br)c2)n1,93.7%,79.3%,91.2%,89.6%,103%,99.1%,122%,117%,105%,110%,81%,90.2%,102%,110%,79.2%,85%,106%,95.1%
COC(=O)[C@H](Cc1cn(C)cn1)NC(=O)[C@H](C)NC(=O)Nc1cc(C(F)(F)F)cc(C(F)(F)F)c1,-31.1% [100 µM] (active),-31.7% [100 µM] (active),-68.1% [100 µM] (active),-43.8% [100 µM] (active),-58.3% [100 µM] (active),-97.5% [100 µM] (active),-54% [100 µM] (active),-89.4% [100 µM] (active),-1.05% [100 µM] (active),79.3% [100 µM],-58.7% [100 µM] (active),-91.6% [100 µM] (active),-86.7% [100 µM] (active),-27.4% [100 µM] (active),-60% [100 µM] (active),-84.2% [100 µM] (active),-88.9% [100 µM] (active),-70.8% [100 µM] (active)
Clc1ccc2[nH]cc(-c3cncn3CCc3ccccc3)c2c1,41%,22.6%,32.9%,74.7%,14.2%,41.1%,69.3%,55.4%,51.3%,51.1%,13.2%,40.3%,50.9%,72.8%,53.2%,44.1%,89.2%,72.9%
